# From PMC5913336, “True equilibrium measurement of transcription factor-DNA binding affinities using automated polarization microscopy”
# Biological target: T1, Croc (Drosophila melanogaster, UniProt P32027 54-175)
# T1 sequence: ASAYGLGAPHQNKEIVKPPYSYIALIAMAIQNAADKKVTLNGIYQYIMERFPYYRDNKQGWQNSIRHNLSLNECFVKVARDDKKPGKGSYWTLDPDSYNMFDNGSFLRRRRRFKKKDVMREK
# Assay: FP; 20 mM Tris-acetate pH 7.0, 50 "nM" NaCl as printed (probably mM), 0.01% Tween 20, 0.1 mM DTT; conventional titration
# Conditions: tags: N-GST (pGEX-6P-1, kept); dsDNA, one strand shown
Sequence,binding signal,Kd [nM]
CTAGATAAATATA,4.3 Kd / Kd of best base at the position,
TTAAATAAATATA,1.66 Kd / Kd of best base at the position,
TTAGATAAATCTA,46 Kd / Kd of best base at the position,
TTAGCTAAATATA,38.6 Kd / Kd of best base at the position,
TTAGAGAAATATA,48.4 Kd / Kd of best base at the position,
TTAGATAAATAAA,2.04 Kd / Kd of best base at the position,
TTAGATTAATATA,109 Kd / Kd of best base at the position,
TTTGATAAATATA,15.4 Kd / Kd of best base at the position,
TCAGATAAATATA,51.8 Kd / Kd of best base at the position,
TTAGATAAATATG,17.4 Kd / Kd of best base at the position,
TAAGATAAATATA,7.76 Kd / Kd of best base at the position,
TTAGATAAAGATA,119 Kd / Kd of best base at the position,
TTAGATACATATA,93.4 Kd / Kd of best base at the position,
ATAGATAAATATA,9.22 Kd / Kd of best base at the position,
TTAGAAAAATATA,7.44 Kd / Kd of best base at the position,
TTATATAAATATA,2.66 Kd / Kd of best base at the position,
TTAGGTAAATATA,3.08 Kd / Kd of best base at the position,
TTAGATAAAAATA,380 Kd / Kd of best base at the position,
TTAGATAAATACA,1.16 Kd / Kd of best base at the position,
TTAGATAAACATA,1.86 Kd / Kd of best base at the position,

Sequence,binding signal,Kd [nM]
GTAGATAAATATA,13.8 Kd / Kd of best base at the position,
TTGGATAAATATA,5.64 Kd / Kd of best base at the position,
TTAGATAAGTATA,95 Kd / Kd of best base at the position,
TTAGACAAATATA,16.3 Kd / Kd of best base at the position,
TTAGATAAATATC,2.74 Kd / Kd of best base at the position,
TTAGATAACTATA,387 Kd / Kd of best base at the position,
TTAGATAGATATA,1160 Kd / Kd of best base at the position,
TTAGATAAATATT,1.02 Kd / Kd of best base at the position,
TTACATAAATATA,6.62 Kd / Kd of best base at the position,
TTAGATAAATTTA,35.4 Kd / Kd of best base at the position,
TTAGTTAAATATA,43.2 Kd / Kd of best base at the position,
TGAGATAAATATA,76.4 Kd / Kd of best base at the position,
TTAGATAAATAGA,5.76 Kd / Kd of best base at the position,
TTAGATAATTATA,197 Kd / Kd of best base at the position,
TTAGATAAATATA,,~0.3
TTAGATCAATATA,8.58 Kd / Kd of best base at the position,
TTAGATATATATA,164 Kd / Kd of best base at the position,
TTAGATAAATGTA,79 Kd / Kd of best base at the position,
TTCGATAAATATA,33 Kd / Kd of best base at the position,
